Source: PubChem BioAssay
Rows were chosen to be rich in hits. Some 1.8% of all compounds tested hit in one or more screens of this group.
S1P2 ag – S1P2 (human) receptor agonism; actives 0.46% (n = 97,000); activation, % at 4.5 µM; S1P2-expressing cell line, agonist reporter read-out; O95136; in the data active means activation above about 16%;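 further: 0% = vehicle low control and 100% = maximal reference agonist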
GALR2 blocker – antagonists of human galanin receptor 2 (GALR2); AID 828; GALR2-expressing cells, antagonist mode; actives 0.39% (n = 140,000); O43603; inhibition, % at 4 µM; in the data active means inhibition above about 27%;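 further: cells stimulated with galanin 1-16 at roughly its EC80; 0% = agonist challenge control and 100% = basal control without agonist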
Target sequence (O43603 whole entry, looked up): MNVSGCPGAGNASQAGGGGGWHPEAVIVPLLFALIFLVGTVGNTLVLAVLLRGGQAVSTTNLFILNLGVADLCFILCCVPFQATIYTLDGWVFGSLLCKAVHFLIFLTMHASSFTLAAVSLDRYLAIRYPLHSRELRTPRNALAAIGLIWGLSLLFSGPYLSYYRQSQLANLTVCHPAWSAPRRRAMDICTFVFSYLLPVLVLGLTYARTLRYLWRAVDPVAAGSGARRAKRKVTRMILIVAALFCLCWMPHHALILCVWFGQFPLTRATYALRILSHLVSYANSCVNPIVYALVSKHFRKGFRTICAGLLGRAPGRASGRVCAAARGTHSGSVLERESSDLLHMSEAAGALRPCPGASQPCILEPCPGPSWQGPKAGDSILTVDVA
MRP reversal – MRP-mediated drug resistance reversal; H69AR cells + 2 uM doxorubicin, CellTiter-Glo, 72 h; AID 602; differential viability (reversal), % at 10 µM; actives 0.04% (n = 85,000);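 active means viability drop by adding the cancer drug above about 55%, with treated viability meeting a 40% cutoff, limit read from the data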;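 further: viability without doxorubicin minus viability with 2 µM doxorubicin for each compound; larger differential means the compound sensitizes cells more to doxorubicin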
GALR2 ag – GALR2 (human) receptor agonism; actives 0.48% (n = 140,000); O43603; GALR2-expressing cells, agonist activation read-out; AID 803; activation, % (concentration not given with the values); in the data active means activation above about 5%, passing the limit was not always enough;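 further: 0% = vehicle buffer wells and 100% = reference agonist at full effect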
S1P2 blocker – antagonists of human S1P2 receptor; O95136; cell-based S1P2 antagonist assay, inhibition at 5 uM; inhibition, % at 5 µM; actives 0.21% (n = 97,000); AID 736; in the data active means inhibition above about 45%;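 further: CRE beta-lactamase reporter cells expressing human S1P2 stimulated with S1P; 0% = agonist at EC80 alone and 100% = agonist plus reference antagonist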
MRP1 act – activates MRP-1 | H69AR cells + doxorubicin, viability rescue, CellTiter-Glo | viability increase, % at 10 µM | actives 0.61% (n = 140,000);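 active means viability gain under doxorubicin at or above a set limit, the compound median plus 3 SD, cut at about 4.7% in these data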;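 further: MRP-1 overexpressing cells given doxorubicin 25 µM after compound pretreatment; 18-22 h compound pretreatment then 72 h with doxorubicin before readout; 0% = doxorubicin-only wells and 100% = vehicle-treated cells without doxorubicin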
Active calls of the source: *; . = no result shown.

SMILES | S1P2 ag | GALR2 blocker | MRP reversal | GALR2 ag | S1P2 blocker | MRP1 act
COc1cc(C(=O)Nc2sc3c(c2C(=O)NCc2ccco2)CCCC3)cc(OC)c1OC | 23* | -7 | -3 | 0 | -21 | 0
CCSc1ccc(-c2nn(-c3ccccc3)cc2/C=C(/C#N)C(=O)NC)cc1 | . | 9 | . | 26* | . | 1
COc1ccccc1Oc1nc2c(c(=O)n(Cc3ccccc3F)c(=O)n2C)n1C | -9 | -6 | -42 | -1 | 14 | 0
CCCCCOc1ccc(/C=c2\sc3nc(=O)c(-c4ccccc4)nn3c2=O)cc1OC | . | 1 | . | -1 | . | 0
COc1cc(/C=C(/C#N)c2nc3ccccc3[nH]2)ccc1OCC(=O)Nc1ccccc1C(C)C | 19* | 4 | . | -2 | 2 | -6
O=[N+]([O-])c1ccc(N/N=C/c2ccccc2)c(F)c1 | . | 6 | . | 1 | . | 5.2*
COCCNC(=O)c1c(N)n(-c2ccccc2)c2nc3ccccc3nc12 | 6 | 2 | -13 | 4.9* | -17 | -4
Cc1cc(C)cc(NC(=O)c2oc3ccccc3c2COc2ccccc2)c1 | . | 3 | . | -1 | . | 5.2*
CCCCOc1ccc(CSc2ncn[nH]2)cc1 | -1 | -2 | 13 | -2 | 6 | 9.8*
CO/N=C/c1ccc(Sc2ccccc2N)c([N+](=O)[O-])c1 | 17* | 6 | 16 | 0 | -27 | -1
Cc1c(Cl)cccc1NC(=O)CCC(=O)NNC(=O)c1ccco1 | -4 | 2 | . | -1 | 11 | -1
COc1ccccc1C(=O)NCCCN1CCCC1=O | -6 | -29 | . | -2 | 7 | 0
COc1cccc(C(=O)COc2ccccc2-c2ccccc2)c1 | . | -5 | . | -2 | . | -2
O=c1nc2s/c(=C\c3ccc(-c4ccccc4[N+](=O)[O-])o3)c(=O)n2nc1-c1ccccc1 | . | 3 | . | -1 | . | 5.2*
CCCn1c2ccccc2c2nnc(SC(CC)C(=O)Nc3cc(C)on3)nc21 (stereo not drawn) | 30* | -6 | -27 | 1 | -38 | -4
COc1ccccc1NC(=O)CN1CCC(n2c(C)nc3cc(F)ccc32)CC1 | 19* | -16 | 5 | 4 | -30 | -2
COc1cccc(/C=N/NC(=O)C(=O)NCc2ccco2)c1O | -2 | 15 | . | -1 | -16 | 6.0*
Cc1ccc(C(=O)NCCn2c(N)c(C#N)c3nc4ccccc4nc32)cc1 | . | 0 | . | 2 | . | -2
CC1(C)SC(=S)N(/N=C/c2ccc(O)cc2)C1N(O)C(=O)Nc1ccc([N+](=O)[O-])cc1 (stereo not drawn) | -10 | -1 | . | 0 | 32 | -2
CCn1c2ccc(Cl)cc2c2nc3ccccc3nc21 | 43* | 5 | -13 | 0 | -39 | -4
COc1cc(Cn2c(N)c(C#N)c3nc4ccccc4nc32)cc(OC)c1 | 14 | -6 | 7 | 13* | -35 | -3
Cc1ccc(S(=O)(=O)Nc2c(C)[nH]c(=O)[nH]c2=O)cc1C | . | 6 | . | 5.9* | . | -1
Cc1nnc(NC(=O)c2cccc(F)c2)s1 | -2 | 2 | . | -2 | 15 | 0
Cc1ccc(N=C2NC(=O)C(CC(=O)O)S2)cc1 (stereo not drawn) | -6 | -2 | . | -3 | 5 | 3
O=C(NS(=O)(=O)c1ccccc1Cl)c1ccc[nH]1 | . | -3 | 1 | 0 | . | -2
SMILES | S1P2 ag | GALR2 blocker | MRP reversal | GALR2 ag | S1P2 blocker | MRP1 act
Cc1nc(=O)c(-c2ccccc2)c(C)n1-c1ccc(O)cc1 | -2 | -13 | 3 | -1 | -18 | 5.3*
O=C(CCn1c(=O)oc2ccccc21)Nc1ccccc1 | 0 | -14 | 5 | 7.9* | 6 | -3
CC(C)N(Cc1cc2ccccc2[nH]c1=O)C(=O)C(C)(C)C | -5 | 9 | -20 | -4 | 10 | 9.3*
CCOc1ccccc1NS(=O)(=O)c1ccc2c(c1)n(C)c(=O)c(=O)n2C | . | -8 | . | -1 | . | -1
COCCOC(=O)C1=C(C)N(Cc2ccccc2)C(=O)NC1c1cccc(OC)c1OC (stereo not drawn) | -3 | 10 | -8 | -6 | -9 | -2
C=CCSc1nncn1/N=C/c1ccc(OC)cc1 | -9 | -2 | 14 | -1 | 11 | -1
COc1cc2c(cc1OC)CN(Cc1nc3ccsc3c(=O)[nH]1)CC2 | 1 | 1 | -19 | -1 | 9 | 0
O=c1[nH]c(C2CCCN(S(=O)(=O)c3ccccc3)C2)nc2c1nnn2Cc1ccccc1 (stereo not drawn) | -4 | 4 | 32 | -1 | -13 | 5.3*
